Screening data: PubChem BioAssay, National Center for Advancing Translational Sciences (NCATS)
Sampled rows, rich in hits. Any-hit rate of the full collection: about 7.3%.
FLuc modulator: qHTS profiling assay for firefly luciferase inhibitor/activator using purifed enzyme and Km concentrations of substrates (counterscreen for miR-21 project). Luciferin 4-monooxygenase (Photinus pyralis), P08659. purified FLuc, Km substrates, luminescence inhibition. Potency, µM (titrated, usually from 57.5 µM), for inactives: at the highest dose activity change, negative = inhibition, most hits filed as inhibitors. 360,000 tested, 6.9% active;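 further: plate controls were vehicle for no effect and reference inhibitor for full effect; nearly all actives have a fitted effect of over 55% in size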
Target sequence (P08659 whole entry, looked up): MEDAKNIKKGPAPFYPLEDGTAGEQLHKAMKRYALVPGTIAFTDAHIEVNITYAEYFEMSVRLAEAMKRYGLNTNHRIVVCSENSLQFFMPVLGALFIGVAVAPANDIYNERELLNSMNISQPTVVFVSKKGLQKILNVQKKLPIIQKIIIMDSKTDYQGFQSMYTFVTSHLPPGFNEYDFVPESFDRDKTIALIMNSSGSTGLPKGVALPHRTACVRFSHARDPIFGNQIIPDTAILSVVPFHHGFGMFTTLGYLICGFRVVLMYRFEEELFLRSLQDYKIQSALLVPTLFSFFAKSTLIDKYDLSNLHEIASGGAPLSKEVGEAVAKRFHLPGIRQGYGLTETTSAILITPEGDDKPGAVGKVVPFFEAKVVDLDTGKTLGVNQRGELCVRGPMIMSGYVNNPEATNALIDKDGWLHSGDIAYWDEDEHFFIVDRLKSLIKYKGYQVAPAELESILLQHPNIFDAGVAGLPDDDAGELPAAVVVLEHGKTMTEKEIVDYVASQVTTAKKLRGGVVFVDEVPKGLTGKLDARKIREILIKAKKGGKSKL
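Biochemical qHTS of compounds, final roughly 60 µM downward over six points, against 10 nM purified firefly luciferase using Km concentrations of substrates (10 uM D-luciferin, 10 uM ATP) in Tris acetate pH 7.5 buffer; luminescence output.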
SMN2 splice up: qHTS Assay for Enhancers of SMN2 Splice Variant Expression. HEK293 SMN2-luciferase splicing reporter, luminescence, 30-36 h. Potency, µM (top dose mostly 46.1 µM), inactives show top-dose activity change, positive = activation, most hits filed as activators. AID 1458, 2008. 210,000 tested, 2.8% active; further: % of control where 0% means no effect; nearly all actives have a fitted effect of over 55% in size
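HEK293 cells carry an SMN2 minigene-luciferase reporter in which exon 7 inclusion puts luciferase in frame. Cells were seeded at 2000 cells/well, attached for 10-12 hours, then exposed to compounds for 30-36 hours at 37C before ONE-Glo luminescence.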
NPC1 prom act: qHTS Assay for NPC1 Promoter Activators. Huh7 NPC1 promoter luciferase reporter, 24 h. Potency, µM (top dose mostly 9.22 µM), for inactives: top-dose activation, usual class: activators. 320,000 tested, 2.4% active. AID 485313, 2010; further: % of control where 0% means no effect; nearly all actives have a fitted effect of over 60% in size
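Stably transfected Huh7 (NPC1 promoter→luciferase), 1500 cells/well in Opti-MEM + 10% FBS, 2 h settle, then compound 24 h at 37 °C. Luminescence after 10 min with Amplite reagent.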
Rab9 prom act: qHTS Assay for Rab9 Promoter Activators. Potency, µM (titrated, usually from 9.22 µM), for the others: at the highest dose activation, negative = inhibition, actives largely listed as activators. 320,000 tested, 2.8% active. Huh7 Rab9 promoter-luciferase reporter, luminescence, 24 h; further: % of control where 0% means no effect; nearly all actives have a fitted effect of over 60% in size
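Quantitative HTS format; Huh7 Rab9-luciferase reporter cells (1500/well) receive compound 2 h post-plating, incubate 24 h at 37 °C, then get luciferase reagent for 10 min before luminescence reading.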
Luc counter: Counterscreen for Luciferase (Kinase-Glo TM) Inhibition; Luciferin 4-monooxygenase (Photuris pensylvanica), Q27757; AID 1379, 2008; Potency, µM (doses to about 38.3 µM), for the others: at the highest dose activity change, negative = inhibition, hits mostly inhibitors; 200,000 tested, 0.28% active; Kinase-Glo luciferase, ATP luminescence, 8 min; further: on the % scale 0 is the no-effect control and ±100 the full control effect; nearly all actives have a fitted effect of over 60% in size
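Compound is pinned into ATP-containing buffer (10 uM ATP, imidazole pH 7.2, 7 mM MgCl2). Kinase-Glo luciferase reagent is then added. Light output is recorded following an 8-min room-temperature incubation.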
* hit, by the source's call; u = inconclusive; x = no result shown. The call rests on the fitted dose curve; in most records, active means well fitted curve in the direction sought with a large enough effect; inconclusive means small, poorly fitted or top-dose-only effect, or another doubt; inactive means no such curve, though single readings can be large; an effect the other way counts as inactive or inconclusive. Potency means the concentration at half of the fitted maximal effect.

SMILES | FLuc modulator | SMN2 splice up | NPC1 prom act | Rab9 prom act | Luc counter
COc1ccc(-c2nc3c(C#N)c[nH]n3c2NC2CCCC2)c(OC)c1 | -10% | x | x | x | x
CCc1ccc(C(=O)CN2CCSC2=N)cc1 | 3µM* | u | 1.6µM* | 0.71µM* | -5%
O=C(Nc1cccc(-c2cn3cccnc3n2)c1)c1ccc2c(c1)OCO2 | 12µM* | -11% | 25% | 17% | -3%
Cn1c(/C(C#N)=C/c2ccc(C(F)(F)F)cc2)nc2ccccc21 | 6.7µM* | -10% | x | x | x
CN(C)c1cccc(C(=O)N2CCC(c3ccncc3)CC2)c1 | -3% | x | x | x | x
Cc1ccc(-n2nc(C)c3c(C)cc(=O)n(CC(=O)NC(C)C)c32)cc1 | -1% | x | x | x | x
Cc1cc(C)n(CC(=O)N/N=C/c2ccc([N+](=O)[O-])s2)n1 | 4% | -91% | 0% | -1% | 1%
Clc1ccc(-n2ncc3c(NCc4ccccn4)ncnc32)cc1 | x | 5% | u | u | -6%
Cc1ccc(N=CNc2ccc(C)cc2C)c(C)c1 | 15µM* | x | -4% | 13% | x
CCc1ccc(C(=O)COC(=O)c2cncc(Br)c2)cc1 | 15µM* | -19% | -4% | -7% | -2%
Cc1cc(/C=C2\SC(=S)N(Cc3ccco3)C2=O)c(C)n1-c1cccnc1 | 4.8µM* | 5% | u | u | -1%
CNS(=O)(=O)c1cn(CC(=O)Nc2ccc(C(C)=O)cc2)cc1S(=O)(=O)NC | 5% | x | x | x | x
C/C(=N\Nc1nccnc1Cl)c1ccc(Br)cc1 | u | x | u | 17% | x
COc1ccc(NC(=O)c2ccco2)cc1NC(=O)c1cccs1 | -13% | 4.5µM* | -1% | -6% | 3%
Cc1ccc(C(=O)Nc2nc(C(C)(C)C)cs2)s1 | 5.4µM* | -5% | u | 3.2µM* | 15%
C(=C\c1cc(/C=C/c2ccccc2)ncn1)/c1ccccc1 | 12µM* | -5% | 7% | 10% | 2%
Cc1cc(C)cc(OCC(=O)Nc2cccc3cccnc23)c1 | -2% | -11% | x | x | x
O=C(COc1ccccc1F)Nc1ccc2nc(SCC(=O)N3CCOCC3)sc2c1 | 21µM* | x | x | x | x
CCOc1ccc(Nc2cc(C)nc3nc(Cc4ccc(Cl)cc4)nn23)cc1 | 2% | -6% | x | x | x
O=C(COc1ccc(F)cc1)Nc1ccc(S(=O)(=O)N(Cc2ccccc2)c2ccccc2)cc1 | 6% | x | x | x | x
COc1cccc(C(=O)N=c2sc3c(C)ccc(OC)c3n2C)c1 | 0.67µM* | 2.8µM* | 0.71µM* | 0.71µM* | u
CC(C)CCNC(=O)c1ccc2c(c1)NC(=O)C(C(C)C)N2 (stereo not given) | -6% | -3% | x | x | x
CCOc1sc2nc(C)n(CC(=O)Nc3cccc(C)c3)c(=O)c2c1C | -3% | 9% | x | x | x
O=C(NNC(=S)NCc1ccco1)c1ccc(Cl)s1 | 5% | -14% | -5% | -3% | 2%
Cn1cccc1CC(=O)N/N=C/c1ccc(C(C)(C)C)cc1 | 17µM* | x | 27% | u | x
SMILES | FLuc modulator | SMN2 splice up | NPC1 prom act | Rab9 prom act | Luc counter
Cc1cccc(Nc2nc(-c3c(C)nc4ccccn34)cs2)c1 | u | -38% | -24% | -20% | -5%
COc1cccc(CN2CCc3nc(Nc4ccc5c(c4)OCCO5)ncc3C2)c1 | 24µM* | x | x | x | x
Cc1ccc2nc3n(c(=O)c2c1)CCCCC3 | u | u | 15% | 20% | -8%
COc1ccc(C2=Nn3c(nnc3-c3ccncc3)SC2)cc1OC | 1% | 10µM* | -3% | -5% | -2%
CS(=O)(=O)c1ccc(C(=O)Nc2cccc(-c3nc4ccccc4[nH]3)c2)cc1 | 24µM* | x | -8% | 1% | x
CC(=O)c1ccc(NC(=O)/C=C/c2ccc(C)o2)cc1 | 7.6µM* | 13µM* | x | x | x
Cc1ccc(-c2noc(C3CCCN(C(=O)c4cccc([N+](=O)[O-])c4)C3)n2)o1 (stereo not given) | -18% | x | u | u | x
O=C(Nc1ccccc1N1CCOCC1)c1cccc(Oc2ccccc2)c1 | 21µM* | x | -35% | 6% | x
